Out of some 31,000 sequences screened, about 1,400 (4.5%) were called active. Many of the other results were omitted from the sample, so actives are more common in it than they were. A number with no mark means an inactive call.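 The calls were made as follows: active = median seed-adjusted z-score above 1 or below -1; inactive = the rest.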
assay: Novel Modifiers of Survival Motor Neuron (SMN) Protein: Gene Identification via Genome-wide siRNA Screen; settings: HEK293T SMN2-luciferase reporter, siRNA knockdown, 72 h; actives lie on both sides;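 also: luminescence tracks full-length SMN protein made from the SMN2 reporter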
In short: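 siRNA screen, 10418 genes ×3 siRNAs; 1 pmol/well, lipid reverse transfection into HEK293T SMN2-luc reporter line. 72 h, 37 °C, 5% CO2; ONE-Glo readout. Data: neg-ctrl normalized, log10, MAD; hit = MAD >1.0 or < -1.0.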

Row | Sequence | median seed-adjusted z-score
1 | CGGUGAAGGUGCUAAAGGATT against RAD23A | -1.13 (active)
2 | GGAUUUUAUUCUUCACCGUTT against RBMS3 | 0.0976
3 | GAUAUUCUCUGUGACGUGATT against BACH2 | 0
4 | GCAUUAGUCUGACAGUACATT against MRGPRX3 | -0.175
5 | GCCUGGAUGCUAAUCAAGATT against S100A12 | 0.346
6 | GCAGUAGAAGUAUCCGGGATT against THSD4 | 0.0657
7 | GGACUACGGAGUUCGAGAATT against MGC29506 | 0
8 | CGUGGAUUCUUACGGAAGATT against CIT | -0.0585
9 | GCUGGUGACUGAGUUUUCATT against NOB1 | -0.0844
10 | AAUCAGAUUCUCAACCUAATT against KRT10 | 0.493
11 | CAACGGCUUCUGUCAUUUATT against SUCLG1 | -0.63
12 | GGCUAGUACUGACAGAUGATT against CREB3 | 0.0509
13 | GAAUUGUUUUAGCUAACGATT against PGM2 | 0.355
14 | CUACAGCCUAUAUAUGAAATT against FCRL1 | -0.873
15 | CAACUAAUUUCUAAUCGUUTT against ADAD1 | -0.0795
16 | GCGAAUGAGUGGUAGAGGATT against ARHGAP21 | 0.229
17 | CAUUCUAUGGGAUACCCUATT against SYT4 | -0.354
18 | CCUUCAAUCACCGACCUUATT against SYNJ2 | 0.0202
19 | GAACCAUACAUACUACAGATT against WDR31 | 0.796
20 | GCUACUAACAUUACUCCAATT against FOLH1 | 0.148
21 | GGACAGAUCUUACCCAUCUTT against TRIM59 | 0.941
22 | GACCAGAUGUGGACAAUCATT against TAF6 | -1.36 (active)

Row | Sequence | median seed-adjusted z-score
23 | CAAGGAGCAAGGUUCGGAATT against KIRREL3 | -0.206
24 | CUCUAAUGUUAAUCCGAGATT against MED14 | -3.22 (active)
25 | GGUCAUUAUUGGUGAGCAATT against HARS2 | 0
26 | CCCUGUCAUCUAUGCUCUATT against CNR2 | 0.33
27 | GAAACAAACUUAUAGUGAUTT against WBP5 | 0.452
28 | CCAUUGAAGAGGCUAUGAATT against SPAG7 | 0.263
29 | GGACUUCAGGGUUUAACAATT against FOLR1 | -1.31 (active)
30 | GCUUACUACACUUUUCUAATT against G6PC2 | -0.0362
31 | AGAAGGACGUGUCCAAGGATT against FOXC2 | -0.792
32 | GCACUGUCACUAAGCAGAATT against CHEK2 | 0.585
33 | CGGAAGGUGUAUGAACUGATT against ICAM1 | 0.345
34 | CCGUCACCAUCCUCAUCUATT against PORCN | 0.214
35 | AGACCAAGAGCGCAUCAAATT against JUNB | -0.224
36 | GAGCCUCUAUUAAUGGACATT against RASSF6 | -0.592
37 | CGGCUGAUGUUCUCGAAUUTT against BRD3 | 0.633
38 | CCUCAGUUGGAGUUUCUAATT against TBCEL | 0.567
39 | AAAUGUAACCUUUUGCUUUTT against DAD1 | -0.45
40 | GGGUGAAUGCUAUUGAGUUTT against MKRN1 | -0.496
41 | AUCCUUCCCUGAAUCAUCATT against KLRC2 | -0.472
42 | GCCUGAAACUGGAGCCUCATT against SLC3A2 | -0.0428
43 | GGAAUUACGGAGAUAUAGATT against TRRAP | -1.25 (active)
44 | CGAGAGCUCCAGAUCAUGATT against GSK3B | -0.952

Row | Sequence | median seed-adjusted z-score
45 | GAAUGGAGGUCAACUAUAUTT against UBE2E2 | -1.77 (active)
46 | GCAUAAUAAGGGUAGGGAUTT against DDX53 | -0.136
47 | GGAUAAUAAGGAUCUAUUUTT against CPNE3 | 0.109
48 | CAAACAAUAUGAGAGUGUUTT against IL7 | 0.253
49 | CACUGUUUAUGUAUAUGGATT against RHOT1 | -0.189
50 | GGUCAUGAUUGCUAUCCUUTT against TAAR9 | -1.07 (active)
51 | CCAUUAACCACAUACCAGATT against TLR7 | 0.189
52 | CAUUCGUUCUUACAAGGAATT against FMNL3 | 0.481
53 | GGACGAUGUCUACAGCCUATT against SIN3B | 0.509
54 | GCUUCUCACGAGAUUGAAATT against SCARA3 | -0.05
55 | GUAGCUCCGAGGUCUGAUATT against SMARCA4 | 0.223
56 | CUACCGUGCAAGUUCAUUATT against CD3D | -0.403
57 | GCCUUUUGCUCAUCUCACUTT against TNFSF11 | 0.0212
58 | GACAUAUAAUGACAUAGAUTT against TRAK1 | 0.298
59 | CCACUGCAACUGUAAUUCUTT against PROCA1 | -0.502
60 | CAGACUUAUUGUAACAAGATT against ENPP3 | 0.66
61 | GGACUGUCAAUCUUAGAUATT against GRK4 | -0.267
62 | AGACUGAACUCCGAACAGATT against SSH3 | -0.0772
63 | CCAAAGAUGUUUCAUCUGATT against PCDHGA7 | 0.705
64 | GAUGAUUACCAGGAACGAATT against CAPRIN1 | 1.36 (active)
65 | GGGACGGAAUAAAUGCUCUTT against NDUFA13 | -0.138
66 | GAUGUUCCCUAUAUGCAAATT against CLDN10 | 0.0399

Row | Sequence | median seed-adjusted z-score
67 | GAAUCACCAGCUAAACUAUTT against STARD6 | 0.0605
68 | CGAACGAUUUCCCAAGUUATT against NXF1 | -4.46 (active)
69 | GCGAUAUUAUCAUACUGGATT against ZNF470 | -1.26 (active)
70 | GCAUCUAAAGAGCUACAGATT against ZNF584 | 0.172
71 | CCACAACGGACAGUCCAUATT against CYP17A1 | -1.39 (active)
72 | GGCGAGGCUUUAUAGUUGATT against ZNF589 | -0.0897
73 | GUAUGCUCCCGAUCAAGUATT against APOBEC3A | 0.467
74 | GGAUGUCUAGAUUACAUUUTT against PDE12 | 0.422
75 | CACUGUCCUUGGGUGAAUATT against ZDHHC20 | -0.936
76 | GGUUGGAACUCGUUCCUCATT against NLGN4X | -0.1
77 | CGAUAUAAGCUCCGAGAGATT against POLR2E | -1.25 (active)
78 | GGGAUCAACUUAGAAGAGATT against POU6F1 | 0.978
79 | GAAUAUAUCUAAAUCGCAUTT against RORA | -0.144
80 | CGGUAUCAUUACUGGAUAATT against LNPEP | -0.386
81 | CCACCGAUUUGAUCCCAAATT against NAPSA | -0.336
82 | GCAUUGACUGGUCCUAUGATT against CPA2 | 0.0374
83 | CACUAUAUCUAUAUCGAAATT against PLD1 | 0.518
84 | GAGUGGGAAUGGUCAGGCUTT against ADORA2B | -0.471
85 | CCACAUUGGUUACCACUAATT against ITGAV | 1.17 (active)
86 | GCCUGAUAACGUAAUAACATT against ARSA | 0.0938
87 | GAAGAAUAGUGAUGCUCGATT against GRIA1 | 0.927
88 | GGGUCUUCAUGAUUGGUGUTT against SLC44A5 | 0.179

Row | Sequence | median seed-adjusted z-score
89 | GCAAGGUCGUCAACCGCAATT against SAPS1 | 1.16 (active)
90 | CCAUCAAAAUCGCAGACUUTT against DDR1 | -0.166
91 | CAUACUUUUUGGAUAGACATT against MTX1 | -0.159
92 | GGAGUUCGUUCAGAGACCATT against MOCS2 | 0.0327
93 | GGUACCUGCUGAUUCAGAATT against SLC2A5 | -0.429
94 | GGGUCAUGCAGCAUCAAUATT against ITGAM | -1.56 (active)
95 | GGAUCUGGUUCAACUUGGATT against FUT3 | 0.11
96 | GGAUUUUACAGGAUAUCUUTT against SPPL2A | -0.358
97 | GGUUGUUAGUGGAUCAUCATT against FBXW11 | 0.206
98 | CAGUGGAAAUAAUUACGUUTT against MDH1B | -1.13 (active)
99 | AAAUCACACCAAACACUUATT against STX11 | -0.518
100 | AGAUCUACAUCGUGAUGAATT against CDC2L1 | -1.14 (active)
101 | GUGUCUGGAUUUUCACUGATT against F11 | -0.0319
102 | AAACUAACAUUCGAUUGAATT against TRIM48 | 0
103 | GGAAAUCUCGUGAUUUUCATT against TEAD1 | 1.31 (active)
104 | GGAAUUGUGGUGUUAGUAATT against POLN | -0.129
105 | CUCACAACAAAUUACUUAATT against CYP2C9 | 0.246
106 | GCCUAUUCAGAACACCAAUTT against TBP | -1.25 (active)
107 | CAGGUAUUGUGGAAAGUAUTT against ADH4 | -0.0991
108 | CCAAGAUGCUCAGUCAUCATT against MAP4K1 | 0
109 | CCUGAUUACUAUAAGAUCATT against BRD4 | 1.13 (active)
